Screening results as filed in PubChem BioAssay.
HepG2 tox-1 – qHTS for Inhibitors of TGF-b: Cytotox Counterscreen | 410,000 tested, 0.76% active | Potency, µM (titrated, usually from 46.1 µM), without a hit: at the highest dose activity change, negative = cytotoxicity, actives largely listed as cytotoxic | AID 588856, 2011 | HepG2 CAGA-GFP viability, ATP luminescence, 18 h
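CellTiter-Glo luminescence gave cytotoxicity after 18 hours at 37 degrees C. The cells were HepG2 CAGA-GFP in 1% FBS DMEM, stimulated with 500 pg/mL TGF-beta after compound addition. %Activity was normalised to no-cell wells (complete cell-killing) and DMSO (no toxicity), and curves were fitted and classified.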
TGFb SMAD3 inh – qHTS for Inhibitors of TGF-b; AID 588855, 2011; 410,000 tested, 1.2% active; HepG2 CAGA-GFP TGF-b/SMAD3 reporter, GFP fluorescence, 18 h; TGF-beta stimulated, 500 pg/mL final; Potency, µM (doses to about 46.1 µM), for the others: at the highest dose activity, negative = inhibition, hits mostly inhibitors; note: % is set by controls: 0 for no effect and ±100 for the full control effect; nearly all actives have a fitted effect of over 65% in size
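Smad-responsive CAGA-GFP expression was quantified in HEPG2 cells exposed to compounds and 500 pg/mL final TGF-beta for 18 h at 37 degrees C; unstimulated wells defined full inhibition.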
ATXN2 expr inh – Primary qHTS for Inhibitors of ATXN expression; HEK-293 ATXN2-luciferase reporter, luminescence, 24 h; Potency, µM (series often up to 57 µM), for inactives: at the highest dose activity change, negative = inhibition, hits mostly inhibitors; 360,000 tested, 0.72% active; note: % is set by controls: 0 for no effect and ±100 for the full control effect; nearly all actives have a fitted effect of over 55% in size
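ATXN2-luciferase reporter cells (luciferase flanked by upstream and downstream ATXN2 gene portions) were treated 24 h at 37 °C with compounds at up to 57 uM. SteadyGlo luminescence gave expression; GF-AFC fluorescence gave viability.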
GLP1R inv ag – qHTS of GLP-1 Receptor Inverse Agonists (Inhibition Mode). Glucagon-like peptide 1 receptor (Homo sapiens), P43220. Potency, µM (doses to about 38.3 µM), for the others: top-dose activity change, negative = inhibition, most hits filed as inhibitors. AID 624417, 2012. 410,000 tested, 1.6% active. HEK293 GLP-1R CRE-luciferase, luminescence, 24 h; GLP-1R form is constitutively active; note: % is set by controls: 0 for no effect and ±100 for the full control effect; nearly all actives have a fitted effect of over 55% in size
Target sequence (P43220 whole entry, looked up): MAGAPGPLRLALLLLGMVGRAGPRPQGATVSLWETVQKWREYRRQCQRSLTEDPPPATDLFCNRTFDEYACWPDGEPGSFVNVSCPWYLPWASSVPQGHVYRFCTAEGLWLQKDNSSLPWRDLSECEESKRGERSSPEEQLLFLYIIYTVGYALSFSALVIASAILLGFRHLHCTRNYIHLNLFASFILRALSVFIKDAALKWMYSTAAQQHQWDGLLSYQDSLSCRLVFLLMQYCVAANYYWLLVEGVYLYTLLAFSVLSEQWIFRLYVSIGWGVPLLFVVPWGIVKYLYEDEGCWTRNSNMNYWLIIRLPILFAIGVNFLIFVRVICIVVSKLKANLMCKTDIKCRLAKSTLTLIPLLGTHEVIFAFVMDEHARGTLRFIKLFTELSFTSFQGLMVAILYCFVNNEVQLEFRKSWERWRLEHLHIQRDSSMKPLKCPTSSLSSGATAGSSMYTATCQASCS
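Readout was luciferase luminescence, measured 12 min after detection reagent at room temperature. Beforehand, GLP-1R reporter HEK293 cells had sat 12 h, then received compounds for 24 hr at 37 deg C.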
S2 tox – Viability Counterscreen for Primary qHTS for Inhibitors of ATXN expression; S2 cells (HEK-293 line with an ATXN2-luciferase reporter) viability, CellTiter-Fluor protease fluorescence, 24 h; 400,000 tested, 0.49% active; AID 651635, 2014; Potency, µM (top dose mostly 56.7 µM), hits mostly cytotoxic; note: nearly all actives have a fitted effect of over 40% in size
GLP-1R agonist – qHTS of GLP-1 Receptor Agonists; Glucagon-like peptide 1 receptor (Homo sapiens), P43220; HEK293 GLP-1R CRE-luciferase, luminescence, 4-6 h; cells express a hypersensitive GLP-1R form; Potency, µM (doses to about 45.6 µM), for inactives: at the top dose activation, actives largely listed as activators; 380,000 tested, 0.007% active; note: % of control where 0% means no effect
TGFb confirm – qHTS for Inhibitors of TGF-b: Confirmation of Cherry Picks; shares compounds with TGFb SMAD3 inh; HepG2 CAGA-GFP TGF-b reporter, GFP fluorescence, 18 h; cells stimulated with TGF-beta, 500 pg/mL; Potency, µM (doses to about 46.1 µM), for inactives: top-dose activity, negative = inhibition, usual class: inhibitors; 1,600 tested, 63% active; AID 720534, 2013; note: % is set by controls: 0 for no effect and ±100 for the full control effect; nearly all actives have a fitted effect of over 65% in size
HepG2 tox-2 – qHTS for Inhibitors of TGF-b: Cytotox Counterscreen for Cherry Picks | shares compounds with TGFb SMAD3 inh | HepG2 CAGA-GFP viability, ATP luminescence, 18 h; cells stimulated with TGF-beta, 500 pg/mL | Potency, µM (top dose mostly 46.1 µM), inactives show at the top dose activity, negative = cytotoxicity, actives largely listed as inhibitors | 1,600 tested, 27% active | AID 720535, 2013; note: % is set by controls: 0 for no effect and ±100 for the full control effect; nearly all actives have a fitted effect of over 70% in size
CCL64 TGFb inh – qHTS for Inhibitors of TGF-b: CCL64 Cells Orthogonal Assay for Cherry Picks. Potency, µM (highest dose often 46.1 µM), without a hit: at the top dose activity, negative = inhibition, hits mostly inhibitors. shares compounds with TGFb SMAD3 inh. AID 720536, 2013. CCL64 CAGA-GFP reporter, TGF-b stimulated, GFP fluorescence, 18 h. 1,600 tested, 41% active; note: nearly all actives have a fitted effect of over 65% in size
COP TGFb inh – qHTS for Inhibitors of TGF-b: Hit Validation in HepG2 Cells using COP promoter | shares compounds with TGFb SMAD3 inh | HepG2 COP-GFP TGF-b reporter, GFP fluorescence, 18 h; cells stimulated by added recombinant TGF-beta | Potency, µM (titrated, usually from 46.1 µM), for inactives: at the highest dose activity, negative = inhibition, most hits filed as inhibitors | 1,600 tested, 3% active; note: nearly all actives have a fitted effect of over 70% in size
* = called active by the depositor; i = inactive; u = inconclusive; x = not tested or not shown. Compounds with a hit are over-represented: about 3.7% of the library has one in this group of screens. Calls come from the whole dose curve; as a rule, active = well fitted curve in the direction sought with a large enough effect; inconclusive = small, poorly fitted or top-dose-only effect, or another doubt; inactive = no such curve, though single readings can be large; an effect the other way counts as inactive or inconclusive. Potency is the fitted concentration of half-maximal effect.

SMILES	HepG2 tox-1	TGFb SMAD3 inh	ATXN2 expr inh	GLP1R inv ag	S2 tox	GLP-1R agonist	TGFb confirm	HepG2 tox-2	CCL64 TGFb inh	COP TGFb inh
COc1ccc(-c2cccc(C3C4C=CCCC4(C)C(=O)N3Cc3ccccc3)c2)cc1 (stereo not drawn)	-23%	u	x	x	x	x	x	x	x	x
COc1cc(O)cc(O)c1C(=O)/C=C/c1ccccc1	-29%	14µM*	u	-21%	u	1%	21µM*	u	u	21%
Cc1cc(C)nc(/N=C(\N)Nc2ccc(CC(=O)OC(C)C)cc2)n1	-25%	10µM*	-20%	u	i	-5%	u	-29%	u	14%
CCSc1ccccc1C(=O)n1nnc2ccccc21	-30%	11µM*	-7%	0%	i	-19%	5.8µM*	u	u	2%
COc1ccc(/C=N\NC(=O)c2ccccc2Br)cc1COc1ccc(F)cc1	6%	-2%	-9%	21%	i	-3%	x	x	x	x
COc1ccc(O)c(-c2cc(-c3ccccc3Cl)[nH]n2)c1	-63%	7.9µM*	-6%	u	u	15%	18µM*	u	26µM*	30%
Cc1cccc(N2CCN(C(=O)C3COc4ccccc4O3)CC2)c1C (stereo not drawn)	-37%	11µM*	x	u	i	-1%	16µM*	-16%	u	-3%
O=C(NCC(c1ccco1)N1CCc2ccccc21)C(=O)Nc1ccc(F)cc1F (stereo not drawn)	9%	u	-14%	4µM*	u	-5%	13µM*	0%	12µM*	-2%
COc1cc(=O)n2c(c1C(=O)N(C)Cc1nonc1C)CCN(C(=O)c1ccc(C)c(C)c1)CC2	x	x	x	x	i	x	x	x	x	x
Cc1nc2c(OCCOc3ccccc3)cccn2c1N(C)C(=O)CCC1CCCC1	-16%	u	u	u	u	2%	x	x	x	x
COc1cccc(NC(=O)CN(C)C(=O)c2ccc(-c3ccc(Cl)cc3)o2)c1	-46%	u	1%	u	i	1%	x	x	x	x
CC1(C)CC2CC(C)(CN2C(=O)c2cc(-c3ccc(F)cc3)on2)C1 (stereo not drawn)	2%	18%	5%	u	i	7%	x	x	x	x
COc1cccc(CN2CCC3(CC2)c2ccccc2[C@@H](NC(=O)c2ccccc2)[C@@H]3O)c1O	x	x	x	x	i	x	x	x	x	x
CC1CCN(CCCNC(=O)c2cc3c(s2)-c2ccccc2OC3)CC1	-65%	u	u	u	i	-1%	x	x	x	x
Clc1ccc(CNC2CCN(Cc3ccccc3)CC2)cc1	-49%	-25%	-22%	-42%	i	3%	x	x	x	x
O=C(CN1C2=NCCCN2c2ccccc21)c1cccc(Br)c1	-38%	u	-14%	u	u	0%	x	x	x	x
COc1ccc(NC(=O)Nc2ccc(O)c3ccccc23)cc1	-131%	6.3µM*	u	9%	u	-6%	u	-21%	16µM*	0%
Cc1[nH]c2ccc(C(=O)NCCc3ccccc3Cl)cc2c1C	-25%	u	x	u	x	x	x	x	x	x
COc1ccc(-c2cc(-c3ccccc3O)[nH]n2)cc1	-14%	10µM*	116%	u	i	-59%	u	u	u	44%
COc1cc(=O)n2c(c1C(=O)NCc1ccco1)CCN(Cc1ccc(F)cc1Cl)CC2	x	x	x	x	i	x	x	x	x	x
O=C(Nc1ccc(Br)cc1)c1cccc(S(=O)(=O)Nc2cnc3ccccc3c2)c1	-27%	13µM*	-17%	-45%	i	4%	8.2µM*	u	23µM*	92%
CCOc1ccc(C2CC(=O)NC(NC(=O)c3cccc(Cl)c3)=N2)cc1 (stereo not drawn)	-12%	u	x	1%	x	x	x	x	x	x
Cc1ccc(S(=O)(=O)Nc2cccc3c2O[C@H](CN(C)Cc2ccc(-c4ccccc4)cc2)[C@@H](C)CN([C@H](C)CO)C3=O)cc1	-23%	10µM*	-23%	u	u	-1%	16µM*	-4%	u	40%
CC(NC(=O)C1CCN(CCOc2ccc(Cl)cc2)CC1)c1cccc2ccccc12 (stereo not drawn)	11µM*	6.3µM*	u	u	u	-6%	26µM*	18µM*	u	-27%
CC(=O)Nc1ccc(C(=O)CSc2ncn(-c3ccccc3)n2)cc1	-22%	2.8µM*	29%	18%	i	7%	u	-4%	3%	-3%
CN(C)CC(C)(C)CNC(=O)c1cnn(-c2ncc3c(n2)-c2ccccc2CC3)c1-c1ccco1	x	x	x	x	i	x	x	x	x	x
